# Screen size: about 53,000 compounds; about 900 (1.7%) showed an effect of 50% or more. For the sample, strong results were picked, then their nearest neighbours and some compounds at random.
# Test system: Mycobacterium tuberculosis
# Assay: Cornell - Phenotypic assay to identify agents that inhibit growth of Mycobacterium tuberculosis
# Format: functional
# Design: scale not given: direction of the effect not stated beside the values
# Settings: 10 mM as filed; unlikely as a test dose
row,Structure (SMILES),Percent Effect [%]
1,CNc1nc2c(s1)C(c1c(Cl)cccc1Cl)CC(=O)N2 (centres undefined),107.9
2,Cc1noc(C)c1-c1cc(CCC2CN(C(=O)C(C)C)CCO2)ncn1 (centres undefined),37.61
3,Cn1cccc1C(O)CNS(=O)(=O)Cc1ccccc1 (centres undefined),-41.72
4,Clc1ccc(Cc2nc(CNCCn3cccn3)cs2)cc1,60.1
5,CN(C)[C@@H]1CN(Cc2cccnc2)C[C@H]1c1cn(C)c2ccccc12.Cl,6.134
6,CS(=O)(=O)N[C@@H]1CN(C(=O)c2ccccn2)[C@@H]2CCCO[C@@H]21.O=C(O)C(F)(F)F,24.81
7,O=C(O)C1CCCN1c1nc(-c2ccc(Cl)c(Cl)c2)cc(C(F)(F)F)n1 (centres undefined),67.65
8,O=c1[nH]c2c(-c3ccccn3)nsc2c(=O)n1CC1CCCO1 (centres undefined),-0.9245
9,O=C(NC(CO)CO)c1coc(COc2cccc(F)c2)n1,-12.31
10,COc1ccc(C(=O)NS(=O)(=O)c2cc(Cl)sc2Cl)cc1OC(F)F,76.92
11,CSCC[C@H](NC(=O)CCn1ccc2c(Cl)cccc21)C(=O)O,15.96
12,O=C(O)CN1CCOCC(Cc2ccc(Cl)cc2)C1 (centres undefined),-49.54
13,Cc1cc(=O)[nH]c(NC2CCN(S(=O)(=O)c3ccccc3)CC2)n1,26.85
14,Cn1cc(-c2c(C#N)c(N)nc3c2CCc2[nH]ccc2-3)cn1,95.48
15,O=C(Nc1nc2c(s1)CN(S(=O)(=O)C1CC1)CC2)c1ccc(Cl)s1,7.24
16,CNc1ncc2c(n1)CN(CCc1ccc(Cl)cc1)C2=O,6.698
17,O=C(c1cc(-c2ccco2)cs1)N1CCCC1,81.62
18,CC(=O)c1cccc(NC(=O)Cn2nc(-c3cccs3)oc2=O)c1,-19.71
19,Fc1cccc2[nH]c(CN3CCn4c(nnc4C4CC4)C3)nc12,-6.1
20,COc1cc(CNCc2ccc(C(C)O)cc2)cc2c1OCO2 (centres undefined),3.367
21,Fc1ccccc1CC1CCN(Cc2ccccn2)CC1,29.36
22,Cc1ncc(CNC(=O)Cc2ccsc2)c(C2CCCN2C)n1 (centres undefined),11.73
23,CN(C)c1ccc(C(=O)NCCCc2ccccn2)cn1,-1.76
24,CC(C)c1ncc(CN2CCCC2c2[nH]ncc2C(=O)N(C)C)cn1 (centres undefined),-22.16
25,COc1ccc(N(C(=O)c2ccccn2)C(C)C)cc1F,9.62

row,Structure (SMILES),Percent Effect [%]
1,Cc1ncc2c(n1)CN(CC(=O)Nc1cccnc1)CC2,-17.74
2,O=C(c1cc(Cn2ccc3ccccc32)[nH]n1)N1CCC[C@H]1CO,36.89
3,COc1cccc2cc(CNCc3ccnc(N4CCOCC4)c3)oc12,-7.276
4,Cc1ccc(NS(=O)(=O)c2cnn(Cc3ccccc3)c2)c(C(=O)O)c1,-25.98
5,OCCNc1nccc(-c2cn3nccc3nc2C2CCCCC2)n1,15.49
6,N#Cc1nccnc1N1CCC(Cc2ccccc2)C1 (centres undefined),17.71
7,Cc1ccc([C@]2(O)CC[C@H]3CN(Cc4cc(C)c(O)c(C)c4)C[C@H]32)nc1.O=C(O)CC(O)(CC(=O)O)C(=O)O,50.31
8,Cc1nc2c(Nc3cccc(C#N)c3)nc(N)nc2n1C,106.8
9,O=C(c1cc(C2CC2)[nH]n1)N1CCN(Cc2ccsc2)CC1,6.464
10,CCNC(=O)c1cc2n(n1)CCCO2,-8.867
11,Cc1ccccc1CCCN1CCS(=O)(=O)CC1C (centres undefined),46.6
12,CC(C)(C)OC(=O)N1CCCc2ccc(NCc3ncc[nH]3)cc21,-12.48
13,CCC1CNCc2cc3c(OC)ccc(OC)c3nc2O1 (centres undefined),6.248
14,Cc1cc(C)nc(N2CCC(Cn3cc(C(N)=O)cn3)CC2)n1,-23.62
15,CCC(O)CN1CCN(C(=O)c2ccc(Cn3cccc3)cc2)CC1 (centres undefined),-35.22
16,CCC1=N[C@@]2(CC[C@@H]3CN(CC4CC4)C[C@@H]32)C(=O)N1CC.O=C(O)C(F)(F)F,7.399
17,CN(C)c1cc(C2CCCN(C(=O)c3noc4c3CCCC4)C2)ccn1 (centres undefined),38.49
18,CCn1cnnc1C1CCN(C(=O)c2cccc(C)c2C)CC1,-30.53
19,COCCn1ccc2c(C(=O)Nc3nc4c(s3)CCC4)cccc21,15.95
20,CCOc1ccc(Br)cc1-c1cc(N)[nH]n1.Cl,-17.72
21,CC(C)c1cc(N2CCN(c3ccc(O)cc3)CC2)n2nccc2n1,106.1
22,COc1cc(NCc2cccnc2)c(-c2nn[nH]n2)cc1OC,-25.93
23,COC(=O)COn1c(OC)nc2ccccc2c1=O,32.68
24,Cc1noc(C)c1CNC(=O)Nc1ccc(N2CCOC2=O)cc1,-58.42
25,CC(=O)N1CCN(c2cc(C)ncn2)CC(CO)C1 (centres undefined),21.65

row,Structure (SMILES),Percent Effect [%]
1,O=C(CNc1ccc(OC2CCOC2)cc1)NCc1ccco1 (centres undefined),37.67
2,Cc1ccc(C(=O)NCc2ccnc(C3CCCOC3)n2)s1 (centres undefined),2.557
3,Cc1ncc(C(=O)N2CC(C(=O)N3CCOCC3)C2)c(C)n1,-7.514
4,O=C(Nc1ccccc1)c1ccc(NCc2ccccc2CO)nn1,16.95
5,CCC1CNCc2cc3c(C)ccc(C)c3nc2O1 (centres undefined),61.63
6,Cc1cc(-c2nccs2)nc(C2CCN(Cc3cccs3)CC2)n1,25.07
7,O=C1CCC2(CCN(Cc3cscn3)CC2)CN1CCCO,5.461
8,CN(C)c1cc(C2CCCN(S(=O)(=O)C3CCCC3)C2)ccn1 (centres undefined),15.85
9,COc1cccc(NC(=O)C2CC(=O)n3cnnc3S2)c1 (centres undefined),106.8
10,COc1ccccc1OC1CN(C(=O)c2ccc(C(C)=O)s2)C1,-4.28
11,CCc1ccc(-c2cc(C(F)(F)F)nc(N3CCC(N)CC3)n2)cc1,105.7
12,Cc1csc2c(C3CCN(CCCOc4ccccc4)CC3)nc(C)n12,35.94
13,Cc1cnn(C2CN(Cc3nc(-c4ccccc4C)no3)C2)c1,-13.18
14,Cn1cccc1C(O)CNC(=O)c1ccc2nsnc2c1 (centres undefined),20.08
15,c1csc(N2CCN(c3ncnc4sccc34)CC2)n1,8.465
16,O=C(CC(SC1CCCCC1)C(=O)O)c1ccc(Cl)cc1 (centres undefined),11.66
17,O=C(CSC1CCCC1)N1CCN(C(=O)C2CC2c2ccccc2)CC1 (centres undefined),57.68
18,COc1ccc2[nH]cc(-c3ccnc(NC4CCCC4)n3)c2c1,104.1
19,Cn1nccc1-c1cccc(CC2CCN(S(C)(=O)=O)C2)n1 (centres undefined),50.09
20,CCC(C)N1CCc2nc(N3CCCC3)nc(NC(C)C)c2C1 (centres undefined),-13.77
21,CN(Cc1cccnc1)[C@@H]1CN(Cc2ccccn2)[C@@H]2CCCO[C@H]12,51.65
22,CC(=O)NCCCNCc1c(C)nn(CC(C)C)c1N(C)C,2.619
23,CC(C)(C)C(=O)Nc1ccc(Oc2ccsc2C(=O)O)cc1,16.22
24,CN1CCOC(c2cncc(CCC(=O)N(C)C)n2)C1 (centres undefined),-44.27
25,COc1ccc(OC)c(C2CCN(C3CCOCC3)C2)c1 (centres undefined),-54.14

row,Structure (SMILES),Percent Effect [%]
1,CC(=O)N1CCCC1CCc1ccc(Cl)nn1 (centres undefined),30.13
2,Cc1cc(CNc2cc(Cl)ccc2Cl)no1,51.97
3,CNc1cncc(C2CCCN2C(=O)CCn2ccnc2)n1 (centres undefined),-11.08
4,O=C(c1nnn(-c2ccc(C(F)(F)F)cc2)n1)N1CCC(O)CC1,42.24
5,COCCNS(=O)(=O)c1ccc(CNc2ncccc2C#N)cc1,9.617
6,CN(C)c1nccc(NCc2cc(-c3ccco3)n[nH]2)n1,37.45
7,O=C1CCC(c2nc(C3CCN(C(=O)Cc4cccs4)CC3)no2)N1 (centres undefined),57.39
8,CC(=O)c1cccc(NC(=O)Cn2cc(I)cn2)c1,18.59
9,Cl.O=C(CCn1c(C(F)(F)F)cc2cccnc21)N1CCCC1,-14.31
10,Cc1nc(N2CCCC2)nc(C)c1NS(C)(=O)=O,7.192
11,CCc1cc(N(C)Cc2ccncn2)n2nccc2n1,-22.97
12,Cc1cc(NS(=O)(=O)c2cccs2)ccc1-n1cccc1C(=O)O,31.6
13,CCN(C(=O)CCc1ccc2[nH]ccc2c1)C1CC(=O)NC1=O (centres undefined),14.54
14,CN1C(=O)C(C)(C)COc2ccc(NS(=O)(=O)Cc3ccccc3)cc21,-4.912
15,Cc1nn(C)c2nc(NCCCN3CCCC(CO)C3)sc12 (centres undefined),5.889
16,CCC(=O)Nc1ccc(F)c(S(=O)(=O)NC(C)(C)C)c1,-2.357
17,Cc1cc(F)ccc1N1CCCC(NC2CCSCC2)C1=O (centres undefined),-0.6719
18,Cc1nn(C)c(C)c1C(=O)NCc1cc(N(C)C)nc2ccccc12,-29.39
19,CNc1ncc2c(n1)CN(CCc1ccc(C)cc1)C2=O,8.766
20,Cn1cc(NC(=O)C2CC(=O)N(c3n[nH]c4cccc(F)c34)C2)cn1 (centres undefined),-30.85
21,O=C1CO[C@H]2CN(Cc3cccc4[nH]ccc34)C[C@@H]2N1C1CCOCC1,103.3
22,Cc1ccc(-c2nnc(CN3CCN(c4ccccn4)CC3)o2)cc1,-16.82
23,Cc1nc(N2CCOCC2)nc2c1CCN(Cc1cccnc1)CC2.O=C(O)C(F)(F)F,26.93
24,CCCc1nc(N2CCSCC2)c2c(n1)c(C)nn2CC,16.49
